Measured values reported in ChEMBL document CHEMBL1157539, “Thousands of chemical starting points for antimalarial lead identification” (Nature, 2010).
Several values for one entry are separate records, joined by “and”; a condition that tells them apart may be missing. Equal values may be shown once.

What follows are compounds tested on Plasmodium falciparum (assay: GSK_TCMDC: Inhibition of Plasmodium falciparum 3D7 in whole red blood cells, using parasite LDH activity as an index of growth. Test compounds present at 2uM).
Type: functional
`CCOc1cc(OCC)c2ccccc2c1CNCCCCCCNCc1c(OCC)cc(OCC)c2ccccc12.CS(=O)(=O)O` gave an Inhibition of 100%.
`CC/N=C(/NCCCCCCN/C(=N/CC)NCc1ccccc1)NCc1ccccc1.I` gave an Inhibition of 96%.
`Cl.Oc1c(CNC2CCCCC2)cc(Cl)c2ccccc12` gave an Inhibition of 98%.
`COc1ccc2ncc(F)c(C(O)CN3CCC(NCc4ccc5c(n4)NC(=O)CO5)CC3)c2c1.Cl` (stereo not given) was tested, and the Inhibition was 99% and 100%.
With `COc1cc(Cc2cnc(N)nc2N)cc(OCCCCCCC(=O)O)c1OC` the Inhibition was 90%.
Work on `Cc1c(C(C)(C)C)ccc2nc(N)nc(N)c12` yielded an Inhibition of 89%.
For `Nc1nc(Cc2ccc(Cl)cc2)nc(Cc2ccc(Cl)cc2)n1`, the Inhibition was 85%.
With `CCCc1cc(OC)c(CC2c3cc(O)c(Cl)cc3C(c3ccccc3)CN2C)cc1OC.Cl` (stereo not given) the Inhibition was 100%.
In the case of `CCOc1cc2ncnc(Nc3ccc(OCc4ccccc4OC)c(OC)c3)c2cc1OCC.Cl`, the Inhibition is reported as 97%.
Work on `CN1CCN(c2ccc3[nH]c(-c4ccc5[nH]c(-c6ccc([N+](=O)[O-])c(N)c6)nc5c4)nc3c2)CC1` yielded an Inhibition of 100%.
With `CCCCSc1ccc(CNCCCCCCNCc2ccc(SCCCC)c3ccccc23)c2ccccc12.CS(=O)(=O)O` the Inhibition was 94%.
For `CCCCCCOc1ccc2ccccc2c1CNCCCCCCNCc1c(OCCCCCC)ccc2ccccc12.CS(=O)(=O)O`, the Inhibition was 85%.
`Cc1nc(C)c(-c2ccc(Oc3ccc(Cl)cc3)c(Cl)c2)c(O)c1Br` was tested, and the Inhibition was 97%.
In the case of `COc1ccc(OC)c(Cc2c(C)nc3nc(N)nc(N)c3c2C)c1.Cl`, the Inhibition is reported as 90%.
Work on `CCN1C(=O)C(=NN=C(S)N2CCCC2)c2ccccc21` yielded an Inhibition of 91%.
`CCCCNCCOc1ccc(-c2nc(-c3ccccc3)c(-c3ccccc3)[nH]2)cc1` gave an Inhibition of 100%.
`Br.CC(C)(C)OC(=O)N[C@@H](CS(=O)(=O)CCNC(=N)COCc1ccccc1)C(=O)OC(C)(C)C` gave an Inhibition of 88%.
In the case of `Cl.Oc1cc2ccccc2cc1CNC1CCCCC1`, the Inhibition is reported as 98%.
`CC(C)Oc1ccc2ccccc2c1CNCCCCCCNCc1c(OC(C)C)ccc2ccccc12.CS(=O)(=O)O` showed an Inhibition of 99%.
`Nc1ncc(-c2ccc(S(=O)(=O)Nc3ccc(C(=O)N[C@@H](CCC(=O)O)C(=O)O)cc3)cc2)c(=O)[nH]1` showed an Inhibition of 99%.
In the case of `COc1ccc2c(OC)cccc2c1CNCCCCCCNCc1c(OC)ccc2c(OC)cccc12.CS(=O)(=O)O`, the Inhibition is reported as 92%.
Work on `Cc1nc(C)c(-c2ccc(Cl)cc2)c(O)c1I` yielded an Inhibition of 93%.
`Cc1nc(N)nc(N)c1-c1ccc(Br)c(Br)c1` was tested, and the Inhibition was 94%.
With `CCc1ccc(Cc2cnc3nc(N)nc(N)c3c2C)cc1` the Inhibition was 97%.
`Cc1nc(N)nc(N)c1-c1cc(Cl)c(Cl)c(Cl)c1` gave an Inhibition of 97%.
For `CCOc1ccc(CNCCCCCCNCc2ccc(OCC)c3ccccc23)c2ccccc12.CS(=O)(=O)O`, the Inhibition was 100%.
With `CCNC(=O)CCc1cccc(Br)c1` the Inhibition was 89%.
`CC(C)Cn1cc2c(ccc3nc(N)nc(N)c32)n1` showed an Inhibition of 97%.
For `Nc1nc(N)c2c(Oc3cc(Cl)c(Cl)c(Cl)c3)cccc2n1`, the Inhibition was 100%.
`Nc1nc(N)c2c(ccc3c2ccn3Cc2cccc(F)c2)n1` gave an Inhibition of 100%.
`COc1cc(Cc2cnc(N)nc2N)cc(OCCCS(=O)(=O)O)c1OC` was tested, and the Inhibition was 88%.
Compound `CCc1nc(N)nc(N)c1-c1ccc2c(c1)CCCC2` has an Inhibition of 95%.
For `Cl.Nc1nc(N)c2c3c(ccc2n1)NCCC3`, the Inhibition was 97%.
`CC1CCN(Cc2c(O)ccc3c(CN4CCC(C)CC4)c(O)ccc23)CC1.Cl` was tested, and the Inhibition was 100%.
In the case of `COc1cc(CCNC(=O)Cc2ccc3ccccc3c2)ccc1OCc1ccccc1`, the Inhibition is reported as 93%.
`Nc1nc(N)c2cc(Cc3ccc([N+](=O)[O-])cc3)cnc2n1.O=S(=O)(O)O` was tested, and the Inhibition was 91%.
For `CCN(CC)CCNc1cc(C)nc(NC(=N)Nc2ccc(Cl)cc2)n1.Cl`, the Inhibition was 100%.
Work on `CCCCc1cc(Cc2cnc(N)nc2N)cc(OC)c1OC.Cl` yielded an Inhibition of 86%.
`Cc1nc(C)c(-c2ccc(Oc3cc(Cl)cc(Cl)c3)cc2)c(O)c1Cl` was tested, and the Inhibition was 96%.
For `Nc1nc(N)c2c(Oc3ccc(Cl)c(Cl)c3)cccc2n1`, the Inhibition was 95%.
